Reference: PubChem BioAssay (NCATS)
Records with an inconclusive call do not appear. Activity calls are given as the source filed them. Unless noted, calls follow the shape of the full dose curve.

How the values were obtained:
[1] = Inducers of the Endoplasmic Reticulum Stress Response (ERSR) in human glioma: Validation (AID 504836; active = well fitted curve in the direction sought with a large enough effect; an effect the other way counts as inactive or inconclusive)
Procedure, shortened: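 Stably transfected U87-MG human glioma cells carrying a GRP78-based luminescent sensor were seeded at 1000 cells/well, pin-dosed with compounds and incubated 16 h. Luciferase reagent was then added, and end-point luminescence was read after 10 min at room temperature.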

[2] = qHTS for Inhibitors of the Functional Ribonucleoprotein Complex (vRNP) of Lassa (LASV) Arenavirus: Viability assay - alamar blue signal for LASV Primary Screen (AID 1347083; calls by dose curve; tested in HEK293 reporter line; also: nearly all actives have a fitted effect of over 80% in size; also: potency is read from the fitted curve at half-maximal effect)
[3] = qHTS for Inhibitors of the Functional Ribonucleoprotein Complex (vRNP) of Lymphocytic Choriomeningitis Arenaviruses (LCMV): Viability assay - alamar blue signal for LCMV Primary Screen (AID 1347085; calls by dose curve; tested in HEK293 reporter line; also: nearly all actives have a fitted effect of over 80% in size; also: potency is read from the fitted curve at half-maximal effect)
[4] = Primary qHTS for Huh7 cytotoxicity: counterscreen for inhibitors of MERS-S pseudotyped particle cell entry (AID 1479147); details: outcome: dose series up to 57.1 µM unless noted
[5] = Primary qHTS for Vero E6 cytotoxicity: counterscreen for inhibitors of SARS-S pseudo-typed particle cell entry (AID 1479150); details: outcome: dose series up to 57.1 µM unless noted
[6] = VSVG counterscreen qHTS to identify inhibitors of SARS-CoV-2 cell entry (AID 1645847); also: potency is read from the fitted curve at half-maximal effect; nearly all actives have a fitted effect of over 65% in size
Procedure, shortened: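 Entry of VSV-G pseudotyped particles into human ACE2-expressing HEK293 cells was measured by luciferase luminescence 48 h after infection, with compound added 1 h beforehand.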

[7] = target: Alpha-galactosidase (Coffea arabica) (UniProt Q42656); assay: Counterscreen for Glucocerebrosidase Inhibitors: qHTS Assay for Coffee Bean alpha-Galactosidase at pH 4.5 (AID 957; active = well fitted curve in the direction sought with a large enough effect; an effect the other way counts as inactive or inconclusive)
Sequence of Alpha-galactosidase (Coffea arabica) (Q42656 whole entry, looked up): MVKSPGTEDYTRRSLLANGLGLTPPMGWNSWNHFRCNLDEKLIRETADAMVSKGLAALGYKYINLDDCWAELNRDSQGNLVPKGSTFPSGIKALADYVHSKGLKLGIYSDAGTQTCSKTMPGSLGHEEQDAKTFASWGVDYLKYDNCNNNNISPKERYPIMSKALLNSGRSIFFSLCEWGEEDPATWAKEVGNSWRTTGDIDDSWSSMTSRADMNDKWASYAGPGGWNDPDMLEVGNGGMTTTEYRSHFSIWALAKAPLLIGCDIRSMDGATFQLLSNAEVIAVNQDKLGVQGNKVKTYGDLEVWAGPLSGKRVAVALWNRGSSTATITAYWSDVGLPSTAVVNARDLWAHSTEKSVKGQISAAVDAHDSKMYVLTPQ
Procedure, shortened: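 AC50 values derive from Hill-equation modeling of concentration-response data, normalized to no-enzyme and full-activity controls. The pH 4.5 citrate assay used 2 nM coffee bean enzyme and 80 uM fluorogenic substrate for 20 min.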

[8] = target: Alpha-galactosidase (Coffea arabica) (UniProt Q42656); assay: Counterscreen for Glucocerebrosidase Inhibitors: qHTS Assay for Coffee Bean alpha-Galactosidase at pH 5.9 (AID 998; active = well fitted curve in the direction sought with a large enough effect; an effect the other way counts as inactive or inconclusive)
Procedure, shortened: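 Green coffee bean enzyme (2 nM final) was incubated with compounds (0.7 nM–77 uM) and 4-methylumbelliferyl alpha-D-galactopyranoside (80 uM) in citrate buffer pH 5.9, 20 min at room temperature. High-pH stop; fluorescence 365/440 nm; AC50 from Hill fits.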

[9] = Validation screen for inhibitors of Lassa infection (AID 463096)
[10] = Cytotoxicity counterscreen for inhibitors of SARS-CoV-2 cell entry (AID 1645845); also: nearly all actives have a fitted effect of over 50% in size
Procedure, shortened: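 Expi293F/hACE2 cells seeded overnight; cpd pin-transferred in DMSO, 1 h preincubation, + media, 48 h 37 C 5% CO2; ATPLite 1step luminescence; normalized to cells and no cells.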

[11] = Primary qHTS for inhibitors of SARS-S pseudo-typed particle cell entry (AID 1479145); also: nearly all actives have a fitted effect of over 45% in size
[12] = Primary qHTS for inhibitors of MERS-S pseudo-typed particle cell entry (AID 1479149); also: nearly all actives have a fitted effect of over 60% in size
[13] = Primary qHTS to identify inhibitors of SARS-CoV-2 cell entry (AID 1645846); details: activity change, negative = inhibition: at 57.1 µM (top of the series) unless noted; also: nearly all actives have a fitted effect of over 45% in size
Procedure, shortened: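 Using luciferase-reporting pseudoviruses carrying Wuhan-Hu-1 spike, the screen tracks entry into stably ACE2-expressing cells over 48 hr. Activity is expressed relative to spike particles versus particles lacking any fusion protein.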

[14] = qHTS for differential inhibitors of proliferation of Plasmodium falciparum line 3D7 (AID 1876; active = well fitted curve in the direction sought with a large enough effect; an effect the other way counts as inactive or inconclusive; also: potency is read from the fitted curve at half-maximal effect)
[15] = Nrf2 qHTS screen for inhibitors: Validation (AID 493153; active = well fitted inhibition curve with a large enough effect in the main read-out, with a control signal flat, not every such curve was filed as active); details: Potency: luciferase luminescence; viability change: measured here: cytotoxicity max response
Procedure, shortened: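 Dose-response validation uses reporter A549 cells with firefly luciferase under an antioxidant response element. Compounds stay on cells 18-24 h at 37°C, and luminescence indicates Nrf2-driven transcription.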

[16] = qHTS for Inhibitors of ATXN expression: Validation (AID 588378; active = well fitted curve in the direction sought with a large enough effect; an effect the other way counts as inactive or inconclusive; also: nearly all actives have a fitted effect of over 75% in size)
Procedure, shortened: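 After a 2 h attachment and 24 h compound incubation, HEK293-ATXN2-FFLuc wells are read for fluorescence at 405 nm excitation/525 nm emission as a viability measure, then for Bright-Glo luminescence reflecting ATXN2 expression.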

[17] = target: Peroxisome proliferator-activated receptor delta (Homo sapiens) (UniProt Q03181); assay: qHTS assay for small molecule agonists of peroxisome proliferator-activated receptor delta signaling (AID 588534)
Sequence of Peroxisome proliferator-activated receptor delta (Homo sapiens) (Q03181 whole entry, looked up): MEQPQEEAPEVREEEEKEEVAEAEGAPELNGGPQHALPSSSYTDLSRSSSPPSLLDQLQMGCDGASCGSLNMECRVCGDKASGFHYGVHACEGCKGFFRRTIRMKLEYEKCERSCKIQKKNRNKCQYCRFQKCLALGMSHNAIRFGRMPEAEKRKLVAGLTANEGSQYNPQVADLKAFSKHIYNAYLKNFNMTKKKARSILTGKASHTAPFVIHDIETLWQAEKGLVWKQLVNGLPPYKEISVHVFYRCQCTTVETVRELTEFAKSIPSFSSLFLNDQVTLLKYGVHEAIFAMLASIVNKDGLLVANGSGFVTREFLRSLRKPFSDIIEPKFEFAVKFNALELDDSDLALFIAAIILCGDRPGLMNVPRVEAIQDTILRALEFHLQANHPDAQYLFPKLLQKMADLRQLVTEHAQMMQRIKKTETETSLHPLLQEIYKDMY
Procedure, shortened: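 Reporter cells were plated and held 5 hrs at 37 C before compounds were added. After 18 hrs at 37 C, CCF4 dye was loaded for 2 hrs at RT and fluorescence measured.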

[18] = qHTS assay for small molecule activators of the p53 signaling pathway (AID 651743; active = well fitted activation curve with a large enough effect in the signal ratio, not every such curve was filed as active; the % refers to the signal ratio; also: potency is read from the fitted curve at half-maximal effect); details: HCT-116 p53RE-bla, beta-lactamase FRET ratio, 16 h; activation: stronger effect = higher value
Procedure, shortened: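 p53RE-bla HCT-116 cells with a stably integrated beta-lactamase reporter under p53 response elements were plated, rested 5 hours at 37 C/5% CO2, then exposed to compounds in DMSO for 16 hours at 37 C. LiveBLAzer B/G FRET substrate was read after 2 hours at room temperature.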

[19] = qHTS assay to identify small molecules that stimulate interleukin-8 (IL-8) secretion (AID 651758; active = well fitted activation curve with a large enough effect in the signal ratio; the % refers to the signal ratio; also: potency is read from the fitted curve at half-maximal effect)
Procedure, shortened: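 THP-1, 2000 cells/well; cpd 16 h, 37 C; add cryptate + XL665 anti-IL-8 Abs; RT 1-3 h; TR-FRET read.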

[20] = target: Nuclear receptor ROR-gamma (Homo sapiens) (UniProt P51449); assay: qHTS assay for small molecule antagonists of the retinoid-related orphan receptor gamma (ROR-gamma) signaling pathway (AID 651802; active = well fitted curve in the direction sought with a large enough effect; an effect the other way counts as inactive or inconclusive; also: potency is read from the fitted curve at half-maximal effect; nearly all actives have a fitted effect of over 60% in size)
Sequence of Nuclear receptor ROR-gamma (Homo sapiens) (P51449 whole entry, looked up): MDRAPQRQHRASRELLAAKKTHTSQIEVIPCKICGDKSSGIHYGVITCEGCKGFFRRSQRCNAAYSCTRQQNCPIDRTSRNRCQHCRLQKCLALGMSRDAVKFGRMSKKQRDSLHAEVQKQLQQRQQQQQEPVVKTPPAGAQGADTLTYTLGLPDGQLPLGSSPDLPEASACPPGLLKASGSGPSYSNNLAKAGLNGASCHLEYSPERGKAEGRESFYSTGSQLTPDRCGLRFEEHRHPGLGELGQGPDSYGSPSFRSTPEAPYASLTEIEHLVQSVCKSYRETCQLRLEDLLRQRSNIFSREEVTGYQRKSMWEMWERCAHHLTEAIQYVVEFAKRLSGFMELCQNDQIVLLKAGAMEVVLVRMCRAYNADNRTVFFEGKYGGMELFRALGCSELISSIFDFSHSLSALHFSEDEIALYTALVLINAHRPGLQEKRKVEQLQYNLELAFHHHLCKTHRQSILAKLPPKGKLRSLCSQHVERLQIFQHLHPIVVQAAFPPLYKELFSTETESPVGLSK
Procedure, shortened: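 Antagonism is scored as a fall in luminescence from a RORE-luciferase reporter in CHO cells expressing ROR under a TET-inducible promoter, measured 16hr after doxycycline induction in the presence of compound.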

[21] = target: Arylsulfatase A (Homo sapiens) (UniProt P15289); assay: qHTS screen for enhancers of Arylsulfatase A (ASA1): LOPAC Validation Assay (AID 720538; active = well fitted curve in the direction sought with a large enough effect; an effect the other way counts as inactive or inconclusive)
Sequence of Arylsulfatase A (Homo sapiens) (P15289 whole entry, looked up): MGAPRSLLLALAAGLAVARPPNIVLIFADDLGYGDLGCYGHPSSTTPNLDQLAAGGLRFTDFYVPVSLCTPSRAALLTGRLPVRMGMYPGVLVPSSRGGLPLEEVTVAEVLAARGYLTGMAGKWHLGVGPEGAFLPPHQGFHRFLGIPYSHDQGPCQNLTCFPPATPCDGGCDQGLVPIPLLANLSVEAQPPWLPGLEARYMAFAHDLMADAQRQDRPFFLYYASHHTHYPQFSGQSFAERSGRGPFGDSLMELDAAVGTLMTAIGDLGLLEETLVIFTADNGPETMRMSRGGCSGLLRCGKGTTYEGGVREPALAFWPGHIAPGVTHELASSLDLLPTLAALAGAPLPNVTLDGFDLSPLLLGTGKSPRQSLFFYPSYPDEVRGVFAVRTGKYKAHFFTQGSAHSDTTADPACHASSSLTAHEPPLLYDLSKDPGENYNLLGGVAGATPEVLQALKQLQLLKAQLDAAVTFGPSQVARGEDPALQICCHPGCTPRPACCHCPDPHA
Procedure, shortened: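 Cell-based enhancement test: residual ASA activity in SV40-transformed I179S patient fibroblasts is measured by pNCS turnover (0.5mM final, 14h, room temperature) following 48h compound incubation; higher fluorescence indicates activation.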

O=C(c1ccc(OCCCc2cnc[nH]2)cc1)C1CC1
inactive: outcome [1] | Potency [2] | Potency [3]

COc1cc([C@@H]2c3cc4c(cc3[C@@H](O[C@@H]3O[C@@H]5CO[C@@H](C)O[C@@H]5[C@H](O)[C@@H]3O)[C@H]3COC(=O)[C@H]23)OCO4)cc(OC)c1O
active: Potency [2] 2.17 µM | Potency [3] 2.17 µM | Potency [6] 0.383 µM
inactive: outcome [4] | outcome [5]

CC(C)NC[C@@H](O)COc1cccc2ccccc12
inactive: outcome [7] | outcome [8] | Potency [9] | Potency [2] | Potency [3] | outcome [4] | outcome [5]

Cc1nc2c([nH]1)CCN(C(=O)c1ccc(NC(=O)c3ccccc3-c3ccccc3)cc1)c1ccccc1-2
inactive: Potency [2] | Potency [3] | outcome [4] | outcome [5] | Potency [10]

O=C(CC12CC3CC(CC(C3)C1)C2)Nc1cccc2nc(NCCNCCO)ccc12
inactive: Potency [10]
active: Potency [2] 21.7 µM | Potency [3] 24.3 µM

CC(=O)OCC(=O)[C@@]12OC(C)(C)O[C@@H]1C[C@H]1[C@@H]3C[C@H](F)C4=CC(=O)C=C[C@]4(C)[C@@]3(F)[C@@H](O)C[C@@]12C
inactive: Potency [2] | Potency [3] | Potency [11] | outcome [4] | Potency [12] | outcome [5] | Potency [10] | Potency [13]

CN(C)Cc1c(C(=O)NCCOc2ccc(C(=O)NO)cc2)oc2ccccc12
inactive: Potency [13]
active: Potency [2] 2.43 µM | Potency [3] 1.37 µM

NC(=O)c1ncn([C@@H]2O[C@H](CO)[C@@H](O)[C@H]2O)n1
inactive: outcome [8] | Potency [9] | Potency [15] | outcome [1] | Potency [16] | Potency [17] | Potency [21] | Potency [2] | Potency [3] | Potency [11] | outcome [4] | Potency [12] | outcome [5] | Potency [10]
7.17%: viability change [15]
active: Potency [14] 8.91 µM | Potency [18] 31.6 µM | Potency [19] 66.8 µM | Potency [20] 18.8 µM
-11.7%: activity change, negative = inhibition [13]
